Source: PubChem BioAssay AID1159580 (chemical genetic matrix, 2015)
Several values for one entry are separate records, joined by “and”; a condition that tells them apart may be missing. Equal values may be shown once. In all, about 5,500 compounds went through this assay and about 2,000 (36%) were called active. About 18% were inconclusive and are not listed. No stated cut-off is given here; in the data, active means normalized growth mostly below about 0.91 (no sharp cut-off); inconclusive means no clear call, values can overlap the other calls; inactive means mostly above about 0.92. Some of the results follow.

Experiment: chemical genetic growth profiling, strain panel (AID 1159580);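 further: tested at 20 µM; growth read once vehicle control cultures reached saturation at 30 °C; 1 = growth at the plate median or of vehicle wells; lower values mean less growth of the strain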
Details: S. cerevisiae deletion strains, growth OD

Measured: normalized growth

CCCCC1C(=O)N(c2ccccc2)N(c2ccc(O)cc2)C1=O (stereo not given)
inactive: locus YAL021C, strain ccr4, active compounds read low 1.02 | locus YAL026C, strain drs2, active compounds read low 0.998 | locus YAL030W, strain snc1, active compounds read low 1 | locus YBL061C, strain skt5, active compounds read low 0.999 | locus YBR009C, strain hhf1, active compounds read low 0.998 | locus YBR021W, strain FUR4, active compounds read low 0.995 | locus YBR023C, strain chs3, active compounds read low 1 | locus YBR171W, strain sec66, active compounds read low 1.01 | locus YBR229C, strain ROT2, active compounds read low 0.953 | locus YBR231C, strain swc5, active compounds read low 1 | locus YBR279W, strain paf1, active compounds read low 0.993 | locus YCL011C, strain gbp2, active compounds read low 1.01 | locus YCL016C, strain dcc1, active compounds read low 1.01 | locus YCL029C, strain bik1, active compounds read low 0.969 | locus YCL061C, strain MRC1, active compounds read low 1.01 | locus YCL069W, strain vba3, active compounds read low 1 | locus YCR088W, strain abp1, active compounds read low 1.01 | locus YDL005C, strain med2, active compounds read low 0.995 | locus YDL035C, strain GPR1, active compounds read low 0.972 | locus YDL040C, strain nat1, active compounds read low 0.997 | locus YDL074C, strain BRE1, active compounds read low 0.947 | locus YDL101C, strain DUN1, active compounds read low 0.98 | locus YDL134C, strain PPH21, active compounds read low 0.999 | locus YDL185W, strain tfp1, active compounds read low 0.974 | locus YDL192W, strain arf1, active compounds read low 0.984 | locus YDR001C, strain nth1, active compounds read low 0.995 | locus YDR069C, strain doa4, active compounds read low 0.988 | locus YDR101C, strain arx1, active compounds read low 1.01 | locus YDR137W, strain rgp1, active compounds read low 0.98 | locus YDR150W, strain NUM1, active compounds read low 0.979 | locus YDR159W, strain sac3, active compounds read low 1 | locus YDR162C, strain NBP2, active compounds read low 0.99 | locus YDR195W, strain ref2 0.987 | locus YDR297W, strain sur2, active compounds read low 1.01 | locus YDR318W, strain mcm21, active compounds read low 0.994 | locus YDR334W, strain swr1, active compounds read low 1.01 | locus YDR335W, strain msn5, active compounds read low 1.01 | locus YDR388W, active compounds read low 0.998 | locus YDR392W, strain spt3, active compounds read low 1.01 | locus YDR502C, strain sam2, active compounds read low 0.99 | locus YEL003W, strain gim4, active compounds read low 0.998 | locus YEL037C, strain rad23, active compounds read low 1 | locus YEL061C, strain CIN8 (second series), active compounds read low 1 | locus YEL061C, strain CIN8, active compounds read low 0.987 | locus YER015W, strain faa2, active compounds read low 0.996 | locus YER016W, strain bim1, active compounds read low 0.998 | locus YER110C, active compounds read low 0.965 | locus YER111C, strain swi4, active compounds read low 1 | locus YER155C, strain BEM2 (second series), active compounds read low 1.04 | locus YER155C, strain BEM2, active compounds read low 0.997 | locus YER167W, strain BCK2, active compounds read low 0.987 | locus YFR010W, strain ubp6, active compounds read low 1.01 | locus YGL078C, strain dbp3, active compounds read low 0.995 | locus YGL086W, strain mad1, active compounds read low 0.963 | locus YGL167C, strain pmr1, active compounds read low 1 | locus YGL173C, strain kem1, active compounds read low 0.983 | locus YGL227W, strain vid30, active compounds read low 1.01 | locus YGL240W, strain doc1, active compounds read low 1 | locus YGL248W, strain PDE1, active compounds read low 0.97 | locus YGL253W, strain hxk2, active compounds read low 1.01 | locus YGR135W, strain pre9, active compounds read low 0.988 | locus YGR229C, strain SMI1, active compounds read low 0.992 | locus YGR252W, strain gcn5, active compounds read low 0.893 | locus YHR013C, strain ard1, active compounds read low 1 | locus YHR027C, strain rpn1, active compounds read low 0.999 | locus YHR030C, strain SLT2, active compounds read low 0.999 and 0.974 | locus YHR079C, strain IRE1 (second series), active compounds read low 0.997 | locus YHR079C, strain IRE1, active compounds read low 0.973 | locus YHR094C, strain hxt1, active compounds read low 0.993 | locus YHR129C, strain ARP1, active compounds read low 0.982 | locus YHR142W, strain chs7, active compounds read low 1.01 | locus YHR200W, strain rpn10, active compounds read low 0.988 | locus YIL066C, strain RNR3, active compounds read low 0.976 | locus YIL073C, strain SPO22, active compounds read low 1.01 | locus YIL125W, strain kgd1, active compounds read low 0.985 | locus YIR030C, strain dcg1, active compounds read low 0.983 | locus YJL092W, strain hpr5, active compounds read low 1.01 | locus YJL095W, strain BCK1 (second series), active compounds read low 1.01 | locus YJL095W, strain BCK1, active compounds read low 1 and 0.992 | locus YJL115W, strain asf1, active compounds read low 1.01 | locus YJL129C, strain trk1, active compounds read low 0.997 | locus YJL134W, strain LCB3, active compounds read low 0.988 | locus YJL154C, strain vps35, active compounds read low 1 | locus YJL164C, strain tpk1, active compounds read low 0.994 | locus YJL166W, strain qcr8, active compounds read low 1.01 | locus YJL168C, strain set2, active compounds read low 0.994 | locus YJL187C, strain SWE1 (second series), active compounds read low 0.98 | locus YJL187C, strain SWE1, active compounds read low 1 | locus YJR043C, strain POL32, active compounds read low 0.999 | locus YJR066W, strain TOR1, active compounds read low 0.93
